IL1B secr inh: qHTS for Inhibitors of Inflammasome Signaling: IL-1-beta AlphaLISA Primary Screen; 360,000 compounds, 4.7% hits; activity change, % at 57.5 µM; THP-1 LPS/ATP IL-1B secretion, AlphaLISA, 16 h; hits give low values; AID 743279, 2014; in the data active = activity change below about -50%; inconclusive = mostly about -30% to -49%
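THP-1 cells pretreated 1 hr with compounds (up to 57.5 uM final), then stimulated with LPS (250 ng/mL final) plus ATP (1.25 mM final); secreted IL-1B measured by AlphaLISA after 16 hr, decreased signal indicating inhibition.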
HT1080NT lethal: qHTS for induction of synthetic lethality in tumor cells producing 2HG: qHTS for the HT-1080-NT fibrosarcoma cell line. HT-1080-NT fibrosarcoma viability, CellTiter-Glo ATP luminescence, 48 h. Potency, µM (top dose mostly 46.1 µM), for the others: at the highest dose activity, negative = less viability, usual class: cytotoxic. 360,000 compounds, 1.6% hits. AID 686970, 2013;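 note: NT is the 2HG producing partner of a matched IDH1 knockdown line; potency is the fitted concentration of half-maximal effect; 0% = DMSO-treated cells and -100% = media-only wells without cells; nearly all actives have a fitted effect of over 55% in size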
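HT-1080-NT; 750 cells/well; 5% FBS RPMI; 48 h compound, 37 degrees C; CellTiter-Glo luminescence; curve fitting and curve-class assignment.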
HT1080 IDH1KD tx: qHTS for induction of synthetic lethality in tumor cells producing 2HG: qHTS for the HT-1080-IDH1KD cell line | HT-1080 IDH1 knockdown viability, ATP luminescence, 48 h | Potency, µM (doses to about 46.1 µM), without a hit: top-dose activity, negative = toxicity, usual class: cytotoxic | 360,000 compounds, 2% hits;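 note: potency is the fitted concentration of half-maximal effect; 0% = DMSO wells and -100% = cell-free medium wells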
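HT-1080-IDH1KD cells (IDH1 knocked down), 750/well in RPMI with 5% FBS, treated with compound 48 h at 37 degrees C. Viability by CellTiter-Glo luminescence, normalised to DMSO and no-cell wells; concentration-response curves classed.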
DT40 TDP1 no CPT: qHTS for Inhibitors of human tyrosyl-DNA phosphodiesterase 1 (TDP1): qHTS in cells in absence of CPT; Potency, µM (top dose mostly 46.2 µM), for the others: at the top dose activity change, negative = growth inhibition, hits mostly inhibitors; DT40 Tdp1-/- hTDP1 cells, no CPT, ATP luminescence, 48 h; 420,000 compounds, 15% hits; note: potency is the fitted concentration of half-maximal effect; nearly all actives have a fitted effect of over 55% in size
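DT40 Tdp1-/-;hTDP1 cells, no CPT (DMSO vehicle only), 400 cells/well; compounds pin-transferred; ≥48 hr, 37 °C; CellTiter-Glo 30 min RT dark, luminescence read.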
DT40 TDP1 CPT: qHTS for Inhibitors of human tyrosyl-DNA phosphodiesterase 1 (TDP1): qHTS in cells in presence of CPT; 420,000 compounds, 12% hits; chicken DT40 Tdp1-/-;hTDP1 cells + 20 nM CPT, ATP luminescence, 48 h; AID 686979, 2013; Potency, µM (titrated, usually from 46.2 µM), for the others: at the top dose activity change, negative = growth inhibition, actives largely listed as inhibitors; note: potency is the fitted concentration of half-maximal effect; nearly all actives have a fitted effect of over 55% in size
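Chicken DT40 Tdp1-/- cells complemented with human TDP1, 400 cells/well, exposed to compounds plus 20 nM camptothecin for at least 48 h at 37 C; viability read as ATP content by CellTiter-Glo luminescence.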
An asterisk follows results filed as active; ? = inconclusive; · = no result shown; [ ] = another dose, or the depositor's remark. Only some compounds are listed: those with a hit (about 19% of all), similar ones and a draw of the others. Unless noted, calls come from the whole dose curve; as a rule, active = well fitted curve in the direction sought with a large enough effect; inconclusive = small, poorly fitted or top-dose-only effect, or another doubt; inactive = no such curve, though single readings can be large; an effect the other way counts as inactive or inconclusive. Unless noted, % is set by controls: 0 for no effect and ±100 for the full control effect.

SMILES | IL1B secr inh | HT1080NT lethal | HT1080 IDH1KD tx | DT40 TDP1 no CPT | DT40 TDP1 CPT
O=c1[nH]c(/C=C/c2ccccn2)nc2ccccc12 | -81.4* | -9.7% | -4.6% | ? | ?
COc1ccc(C(=O)NCCOc2ccccc2Cl)c(OC)c1OC | -6.8 | -7.3% | -2.2% | ? | ?
COc1ccc(CS(=O)(=O)CC2(O)CCN(C(=O)c3cccc(C(F)(F)F)c3)CC2)cc1 | 19.4 | -3.8% | -3.5% | -25.1% | -24.9%
NC(=O)CSc1nnc(Cc2ccc3c(c2)OCO3)o1 | 26.2 | 0.8% | 4.0% | 29.9% | -19.2%
CC(C)(C)n1nc2c(c1NC(=O)c1cccc(Cl)c1)CS(=O)(=O)C2 | -1.4 | 20.4% | 2.7% | 22.1% | -4.9%
COc1ccccc1N1CCN(C(=O)/C=C/c2c(Cl)nc3ccccn23)CC1 | -60.5* | 5.7% | 5.9% | 4.61µM* | 10.3µM*
Cn1c(CCN2CCN(c3ccccn3)CC2)nc2cc(NS(=O)(=O)c3ccc(Cl)cc3)ccc21 | -76.3* | ? | ? | ? | ?
O=C(COc1ccc(Cl)cc1Br)Nc1ccncc1 | ? | -14.3% | -16.6% | 10.3µM* | ?
CSc1ccc(NC(=O)Nc2cccn(Cc3ccccc3F)c2=O)cc1 | -68.1* | -0.8% | -24.4% | 25.9µM* | ?
COC(=O)C1=C(C(=O)OC)[C@@H]2N(C)c3ccccc3[C@@]23C[C@@H](C(=O)OC)N(C(=O)CC(C)C)C3=N1 | -14.6 | 1.1% | 5.8% | ? | ?
Cc1onc(-c2c(Cl)cccc2Cl)c1C(=O)N1CCN(c2ccc(F)cc2)CC1 | -18.7 | -3.9% | -6.2% | ? | ?
Cc1cccc(NC(=S)NCC23C=CC(O2)C2C(=O)N(c4ccc(Cl)cc4)C(=O)C23)c1 (stereo not given) | -5.1 | -5.7% | -7.3% | 20.6µM* | ?
COc1ccccc1-c1noc(CCC(=O)Nc2cc(C(F)(F)F)ccc2Cl)n1 | 2.4 | -7.9% | -2.5% | ? | -20.7%
CCOC(=O)N1CCC(NC(=O)c2ccc3c(c2)N(Cc2cc(C)ccc2C)C(=O)c2ccccc2S3=O)CC1 (stereo not given) | · | · | · | 18.4µM* | 6.51µM*
Cc1ncoc1C(=O)NC1CCCc2c1cnn2-c1ccc(C(C)(C)C)cc1 (stereo not given) | -10.0 | ? | ? | 7.31µM* | 7.31µM*
CN(CC1CCCN(CCc2ccc(F)cc2)C1)C(=O)CCC(N)=O (stereo not given) | -23.8 | -10.3% | -1.7% | -16.1% | -14.6%
Cc1nnc(Sc2cc(C(=O)NCCCN(C)Cc3ccccc3)c3ccccc3n2)s1 | · | -8.9% | -2.5% | ? | ?
Cc1ccc(C(=O)NCC2CCCN2S(=O)(=O)c2ccc(C)cc2)cc1 (stereo not given) | -14.4 | -21.9% | -22.7% | ? | ?
Cc1cc(C(=O)N2CCCC(N3CCN(c4ccccc4C)CC3)C2)n(C)n1 (stereo not given) | 16.7 | 0.6% | -0.8% | ? | ?
Cc1c(-c2ccccc2)c(=O)oc2cc(O)ccc12 | 54.2 | 1.5% | 4.1% | 23.0% | 0.5%
Cc1cc(C)c(C(=O)NC2CCCc3c2cnn3-c2ccc(C)c(C)c2)c(=O)[nH]1 (stereo not given) | 8.0 | -7.9% | -19.7% | -11.8% | -12.2%
CCOc1ccc(N2C(=O)C3Sc4[nH]c(=O)sc4C(c4ccc(OC)c(OC)c4)C3C2=O)cc1 (stereo not given) | -4.0 | -2.4% | -3.5% | 0.6% | 0.2%
CC1CCN(Cc2cc(=O)oc3ccc4ccccc4c23)CC1 | · | -3.8% | -13.7% | ? | 2.0%
COc1ccc(NC(=S)N2CCN(C(c3ccccc3)c3ccccc3)CC2)c(OC)c1 | -59.4* | -1.6% | ? | 18.4µM* | 14.6µM*
COc1cc(OC)c(C(=O)OC(C)C(=O)Nc2cccc(C(F)(F)F)c2)cc1OC (stereo not given) | 9.5 | -2.5% | -19.8% | ? | 23.1µM*
SMILES | IL1B secr inh | HT1080NT lethal | HT1080 IDH1KD tx | DT40 TDP1 no CPT | DT40 TDP1 CPT
CCCCC[C@H](C)N1C[C@@H](COCc2ccccc2)Oc2cc(N3CC[C@@H](O)C3)ccc2S1(=O)=O | 4.8 | ? | ? | ? | ?
CCN(CC)S(=O)(=O)c1cc(NC(=O)CN2C(=O)NC3(CCCc4ccccc43)C2=O)ccc1C (stereo not given) | ? | -15.2% | -17.3% | ? | 23.1µM*
COc1ccc(CCNC(=O)c2ccc3c(c2)N(Cc2ccccc2)C(=O)c2ccccc2S3=O)cc1OC (stereo not given) | · | · | · | 11.6µM* | 16.4µM*
Nc1nnnn1-c1ccccc1 | · | · | · | -0.9% | -18.9%
CC1(C(=O)NCc2ccccc2Br)CCN1Cc1ccc2ccccc2c1 (stereo not given) | -7.4 | -22.4% | ? | ? | 20.6µM*
CCOC(=O)N(C)c1c(CC)nc2c(OCc3ccccc3)cccn12 | 14.8 | 10.1% | 6.4% | 23.1µM* | 20.6µM*
CCOC(=O)c1ccccc1S(=O)(=O)N1CCN(c2nc(-c3cccs3)nc3ccccc23)CC1 | · | 15.1% | 22.7% | 11.2µM* | 11.2µM*
COc1cccc(C(=O)O)c1OS(=O)(=O)c1ccc(C)cc1 | 8.0 | -6.3% | 0.5% | -2.9% | -6.2%
CN(Cc1cn(Cc2ccc(Cl)cc2)nn1)C1CN(Cc2cn(Cc3ccc(Cl)cc3)nn2)S(=O)(=O)C1 (stereo not given) | ? | -17.3% | -6.3% | 13µM* | 18.4µM*
CNc1nc(NCc2ccccc2)c2sccc2n1 | -17.9 | ? | ? | 16.4µM* | 18.4µM*
O=C(COC(=O)c1ccc([N+](=O)[O-])o1)NCc1ccccc1 | -12.1 | -1.1% | -3.7% | -18.9% | -17.5%
O=C(NNC(=S)Nc1ccc(C(=O)O)c(O)c1)c1ccncc1 | 11.6 | 11.0% | 13.1% | -108.0% | -106.6%
NC(=O)c1nsc(C(=O)N(CC(=O)NCc2ccccc2)c2cccc(F)c2)c1N | 5.1 | -6.9% | -7.8% | -13.0% | 0.8%
CCC(c1nnnn1C(C)(C)C)N1CCN(C/C=C/c2ccccc2)CC1 (stereo not given) | -6.7 | 0.4% | 9.7% | ? | ?
O=c1c2sc3ccccc3c2n(Cc2cccc(Cl)c2)c(=O)n1Cc1ccc(F)cc1 | · | · | · | 6.51µM* | 10.3µM*
CN1CCN(Cc2c(O)ccc3cc(-c4ccc(Cl)cc4)c(=O)oc23)CC1 | · | · | · | ? | 23.1µM*
Cc1cc(N(C)Cc2ccccc2)nc2cc(O)ccc12 | -56.2* | ? | ? | ? | 7.4%
C/C(=N\NC(=O)Cc1ccc(Cl)cc1)c1ccccc1O | 73.8 | ? | 5.17µM* | 0.164µM* | ?
Cc1ccc(CNC(=O)c2cc(NS(=O)(=O)c3ccc(C)cc3)ccn2)cc1 | · | · | · | 8.0% | 4.6%

Assay outcomes deposited in PubChem BioAssay by National Center for Advancing Translational Sciences (NCATS).
